Bioassay records from PubChem.
An excerpt weighted towards active compounds, which were near 5.4% of everything screened.
Sm TGR inh – S. mansoni TGR enzyme inhibition. AID 485364. 360,000 tested, 3% active. Q962Y6. Potency, µM (top dose mostly 114 µM), without a hit: top-dose activity change, negative = inhibition, usual class: inhibitors. purified TGR, DTNB reduction, TNB absorbance 405 nm; active means well fitted inhibition curve with a large enough effect; inconclusive means small, poorly fitted or top-dose-only effect; inactive means no such curve, though single readings can be large or run the other way; further: nearly all actives have a fitted effect of over 60% in size
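First, TGR (20 nM dispensed) and NADPH were mixed with compound. Second, a 15 min room-temperature incubation followed. Third, further NADPH and then DTNB were added to start the reaction. Finally, TNB absorbance was monitored kinetically.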
LASV entry inh – blocks Lassa virus binding to or entry into cells. Lassa virus pseudotype entry inhibition, cell reporter. AID 540256. 300,000 tested, 1.2% active. Potency, µM (series often up to 37.9 µM), inactives show top-dose activity change, negative = inhibition, usual class: inhibitors; calls by dose curve; tested in HEK293 cells; further: nearly all actives have a fitted effect of over 50% in size
Vaccinia Venus – inhibitors of vaccinia virus (Venus reporter); Vaccinia virus Venus reporter expression, fluorescence; 330,000 tested, 0.46% active; AID 720580; Potency, µM (top dose mostly 36.5 µM), for the others: at the highest dose activity change, negative = inhibition, usual class: inhibitors; calls by dose curve; tested in A549 cells; further: nearly all actives have a fitted effect of over 30% in size
FMDV inh – blocks foot and mouth disease virus; Potency, µM (titrated, usually from 57.9 µM), without a hit: top-dose activity change, negative = inhibition, hits mostly inhibitors; FMDV antiviral cell-based qHTS; 410,000 tested, 1.2% active; calls by dose curve; tested in HEK293T cells; further: read-out not given here; nearly all actives have a fitted effect of over 45% in size
VACV mCherry inh – vaccinia inhibition (mCherry reporter); Vaccinia virus mCherry reporter infection, fluorescence; Potency, µM (highest dose often 36.5 µM), for the others: top-dose activity change, negative = inhibition, most hits filed as inhibitors; AID 720579; 310,000 tested, 0.63% active; calls by dose curve; tested in A549 cells; further: nearly all actives have a fitted effect of over 35% in size
MARV entry inh – inhibitors of Marburg virus binding or cell entry; 300,000 tested, 1.8% active; Potency, µM (highest dose often 37.8 µM), without a hit: at the highest dose activity change, negative = inhibition, actives largely listed as inhibitors; Marburg virus pseudotyped entry inhibition, cell reporter; calls by dose curve; tested in HEK293 cells
* = called active by the depositor; i = inactive; u = inconclusive; x = no result given; ! = a repeat was not active; [ ] = another dose, or the depositor's remark. On the % scale 0 is the no-effect control and ±100 the full control effect; potency means the concentration at half of the fitted maximal effect.

SMILES	Sm TGR inh	LASV entry inh	Vaccinia Venus	FMDV inh	VACV mCherry inh	MARV entry inh
CCCOc1ccc(C(=O)NNC(=S)NC(=O)c2cccs2)cc1	-0.8%	u	u	0.0%	10µM*	11.2µM*
O=C(NCC1(N2CCOCC2)CCCCCC1)c1cnn(-c2nccc(-c3ccco3)n2)c1C1CC1	x	x	-1.6%	-0.4%	-7.7%	x
O=C(COCc1cc(-c2ccc3c(c2)OCO3)on1)Nc1cc(Cl)ccc1O	2.2%	13.1%[46.1 µM]	-4.4%	-10.0%	-10.7%	x
COc1ccc(C(=O)Nn2c(SCC(=O)NCC3CCCO3)nc3ccccc3c2=O)cc1 (stereo unspecified)	2.1%	7.3µM*	x	11.2µM*	x	u
O=C(CC1C(=O)NCCN1Cc1ccoc1)NCCc1ccc(Cl)cc1 (stereo unspecified)	u	u	-11.3%	-2.3%	i	-19.5%[46.1 µM]
NC(=O)c1cccc(N=Cc2cc(Cl)cc(Cl)c2O)c1	x	-11.3%[46.1 µM]	-16.6%	-8.5%	-4.0%	13.0%[46.1 µM]
Cc1ccc(N2CN(S(=O)(=O)c3cccc([N+](=O)[O-])c3)c3nc4ccccc4nc32)cc1	44.7µM*	17.1%	-11.0%	-3.5%	-12.5%	-2.4%
O=C1N(Cc2ccc(Br)cc2)c2cccc(Br)c2[C@@]12O[C@H](COc1ccccc1)CC1=CCCC12 (stereo partly specified)	x	x	x	x	x	11.3%[14.2 µM]
O=S(=O)(c1ccc(-c2csc(=Nc3ccc(OC(F)(F)Cl)cc3)n2CCCO)cc1)N1CCCC1	-2.0%	u	u	u	u	u
Cc1ccc(OCC(=O)N/N=C/C=C/c2ccco2)c(Br)c1	28.2µM*	6.1%[46.1 µM]	8.2%	-11.0%	u	-4.7%[46.1 µM]
Cc1ccc(N(C(=O)CCl)C(C(=O)NC2CCCCC2)c2cccnc2)cc1C (stereo unspecified)	14.1µM*	7.94µM*	7.08µM*	7.94µM*	u	u
OC(C#CCN1CCCC1)(c1ccccc1)c1cccnc1 (stereo unspecified)	31.6µM*	-4.7%	-7.8%	4.9%	i	-3.0%[46.1 µM]
O=C1c2cccc3cccc(c23)C(=O)N1/N=C/c1ccc(O)cc1O	1.9%	-3.5%	-2.2%	0.0%	1.5%	1.3%
O=C1CC(C(=O)N2CCOc3ccc(CN4CCC(Oc5cccnc5)CC4)cc3C2)c2ccccc21 (stereo unspecified)	x	x	2.3%	-17.5%	-9.6%	x
O=C(Nc1nc2c(F)cc(F)cc2s1)C1CCN(C(=O)c2ccc(F)cc2)CC1	-19.4%	23.0%	-2.1%	-12.0%	i	20.2%[46.1 µM]
CCOc1ccccc1CNC(=O)C1CCN(Cc2cc3ccccc3n2Cc2ccccc2)CC1	13.3%	-24.0%[46.1 µM]	-10.8%	-28.4%	u	x
CC(C)(C)NS(=O)(=O)c1ccc(CCC(=O)Nc2cc(Cl)ccc2Oc2ccccc2)cc1	-7.8%	u	u	u	u	8.91µM*
Cc1cccc(-n2ncc3c(N4CCN(c5ccccc5)CC4)ncnc32)c1	3.9%	-46.5%[46.1 µM]	-7.3%	u	-10.2%	x
CCCCCCCCN1[C@@H](CC(C)=O)c2ccc(/C=C/C(C)=O)cc2S1(=O)=O	x	x	-5.4%	x	-15.8%	x
Cc1ccc(/C=C2/C(=O)NC(=O)N(CCc3ccc(F)cc3)C2=O)o1	u	-19.7%	3.7%	25.1µM*	x	u
Cc1cc(C)c(OCC(=O)NCC2COc3ccccc3O2)c(C)c1 (stereo unspecified)	-5.7%	-1.9%	-6.6%	-5.4%	i	3.55µM*
CCOC(=O)CCN1C(=O)[C@@H]2[C@H]3[C@H](O)[C@H](O)CC(=NOCc4ccccc4)[C@@H]3CC[C@H]2C1=O	x	u	x	x	x	-7.2%[14.2 µM]
C/C=C\C=C\C(=O)N1CC2(CC(c3cccc(NC(=O)COc4ccc(Cl)cc4)c3)=NO2)C[C@H]1C(N)=O (stereo partly specified)	7.08µM*	x	-14.9%	-2.4%	i	x
COc1cc2c(cc1OC)CN(C(=O)[C@@H]1C[C@H](NCc3cn(C)c4ccccc34)CN1C1Cc3ccccc3C1)CC2	x	x	1.1%	-5.0%	-0.7%	x
CCc1nc2ccccc2c(C(=O)OCC(=O)C(C)(C)C)c1C	6.9%	-11.5%	-1.6%	u	-15.3%	11.4%[46.1 µM]
SMILES	Sm TGR inh	LASV entry inh	Vaccinia Venus	FMDV inh	VACV mCherry inh	MARV entry inh
Cc1cccc(N2CCN(C(=O)C3CCCN(S(=O)(=O)c4cccc5nsnc45)C3)CC2)c1C (stereo unspecified)	-0.4%	17.9%[46.1 µM]	5.1%	0.0%	-11.6%	4.8%[46.1 µM]
O=C(c1ccc(N2CCC(NCCCn3ncc4ccccc43)CC2)cc1)N1CCc2ccccc2C1	x	x	-17.8%	-0.1%	-25.4%	x
COc1cc2cccc(OC)c(=O)c2c(O)c1OC	-10.4%	-0.7%[46.1 µM]	-10.0%	6.9%	i	22.9%[46.1 µM]
Cc1ccc(OCC(=O)NCCNC(=O)c2ccco2)cc1C	-5.9%	15.6%[46.1 µM]	2.7%	34.7%	-8.0%	-8.9%[46.1 µM]
COC(=O)C1CCN(Cc2ccc3c(c2)CN(C(=O)c2sc(C)nc2C)CCO3)CC1	x	x	-6.5%	-7.6%	-14.4%	x
CC(C)(C)c1ccc(C(=O)NCC(c2cccs2)S(=O)(=O)c2ccc(F)cc2)cc1 (stereo unspecified)	-31.2%	u	-28.5%	20µM*	u	x
CCC(CC)C(=O)Nc1ccc(Sc2ccc([N+](=O)[O-])cc2)cc1	3.2%	10.0%	x	u	x	-14.4%
Cc1ccc(Cl)cc1N1CCN(C(=O)c2cn(C)c3ccc(S(=O)(=O)N4CCC(C)CC4)cc3c2=O)CC1	4.4%	27.0%[46.1 µM]	-12.4%	-16.0%	-23.3%	-2.2%[46.1 µM]
CCCCN(c1ccccc1)S(=O)(=O)c1ccc2c(c1)CC(C)N2C(=O)C1CC1 (stereo unspecified)	-1.7%	u	-7.8%	-14.5%	-10.2%	x
Cc1ccccc1N/C(SCc1ccc(Cl)cc1)=C(/C#N)C(=O)NCc1ccco1	7.6%	u	x	-20.6%	x	u
Cc1nc2cc(NC(=O)[C@@H]3C[C@@H](Sc4ccccn4)CN3Cc3ccc4c(c3)OCCO4)ccc2s1	x	x	4.9%	4.5%	9.5%	x
CCN(CC)S(=O)(=O)c1ccc(C)c(NC(=O)CNCc2ccccc2OC)c1	-10.5%	u	-14.7%	u	-0.2%	4.47µM*
COC(=O)c1ccc(Cl)cc1NC(=O)/C=C/c1ccc(C)o1	20µM*	7.5%	-2.1%	-5.1%	-2.3%	-1.6%[46.1 µM]
Cc1cccc(NC(=O)CSc2nc3nc4c(cc3c(=O)n2-c2ccccc2)CCCC4)c1	-4.4%	-3.0%	-12.1%	-22.2%	9.7%	10µM*
COc1ccc(CCNc2nnc(Sc3nnnn3-c3ccccc3)s2)cc1OC	3.7%	-21.5%	x	28.2µM*	x	u
CN(Cc1ccco1)c1ncnc2ccc(-c3ccoc3)cc12	20µM*	x	x	-22.7%	x	x
O=C(Nc1nc(-c2ccccn2)cs1)Nc1ccc(F)cc1F	4.9%	u	u	-7.3%	3.98µM*	u
O=S1(=O)c2ccccc2N=NN1Cc1ccc(Cl)cc1	2.51µM*	17.3%	-7.0%	19.8%	-2.6%	-8.6%
O=C(O)CCc1ccc(-c2cccs2)n1CC1CCCO1 (stereo unspecified)	8.91µM*	-8.6%	x	14.6%	x	10.1%
O=S(=O)(c1ccccc1)N(CC(F)(F)F)c1ccc(C(O)(C(F)(F)F)C(F)(F)F)cc1	x	x	11.2µM*!	u	u	x
CCN(c1cccc(C)c1)S(=O)(=O)c1nnc(NC(=O)c2ccco2)s1	25.1µM*	28.2%[46.1 µM]	-29.4%	6.3%	-20.6%	15.6%[46.1 µM]
COCCNC(=O)c1nn(-c2ccc(Cl)cc2)nc1CO	9.5%	6.5%[46.1 µM]	-0.3%	-0.8%	2.2%	-10.1%[46.1 µM]
O=C(Nc1ccc(S(=O)(=O)N2CCCCC2)cc1)C1CCCN(C(=O)c2ccc(Cl)cc2)C1 (stereo unspecified)	-0.7%	0.291µM*	u	u	u	u
CS(=O)(=O)CCNCc1ccc(-c2ccc3ncnc(Nc4ccc(OCc5cccc(F)c5)c(C(F)(F)F)c4)c3c2)o1	x	19.9µM*	x	x	x	x
Cc1cc(C(=O)CSc2nnnn2-c2ccccc2)c(C)n1-c1ccc2c(c1)OCO2	-18.5%	6.51µM*	-13.0%	-26.1%	-12.4%	u
